Measured values as given in PubChem BioAssay AID1851 (National Center for Advancing Translational Sciences (NCATS), 2009).
Several values for one entry are separate records, joined by “and”; a condition that tells them apart may be missing. Equal values may be shown once. The campaign covered roughly 16,000 compounds. About 5,800 (36%) were called active. Inconclusive results (about 23%) are left out. This is one part of the list. Unmarked numbers belong to inactive results. Calls come from the whole dose curve; as a rule, active = well fitted curve in the direction sought with a large enough effect; inconclusive = small, poorly fitted or top-dose-only effect, or effect the other way; inactive = no such curve, though single readings can be large or run the other way.

What follows are molecules tested against Cytochrome P450 2C19 (Homo sapiens) (UniProt P33261) (assay: Cytochrome panel assay with activity outcomes). Conditions: recombinant CYP, pro-luciferin dealkylation, luminescence, p450-cyp2c19; series mostly up to 57.1 µM.
% is set by controls: 0 for no effect and ±100 for the full control effect.

Sequence of Cytochrome P450 2C19 (Homo sapiens) (P33261 whole entry, looked up): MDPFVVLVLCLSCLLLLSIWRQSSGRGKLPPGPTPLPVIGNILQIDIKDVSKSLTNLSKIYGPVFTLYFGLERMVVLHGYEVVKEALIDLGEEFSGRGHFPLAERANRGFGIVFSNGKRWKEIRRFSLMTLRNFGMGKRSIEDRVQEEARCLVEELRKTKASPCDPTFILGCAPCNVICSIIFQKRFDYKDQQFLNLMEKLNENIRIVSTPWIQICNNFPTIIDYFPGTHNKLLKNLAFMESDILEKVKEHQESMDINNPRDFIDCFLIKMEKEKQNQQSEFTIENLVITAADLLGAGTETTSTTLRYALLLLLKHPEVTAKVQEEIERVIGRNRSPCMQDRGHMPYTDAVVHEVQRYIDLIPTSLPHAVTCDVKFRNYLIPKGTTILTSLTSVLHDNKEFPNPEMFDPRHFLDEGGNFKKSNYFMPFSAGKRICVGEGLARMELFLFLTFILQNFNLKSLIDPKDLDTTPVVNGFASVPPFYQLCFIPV

| Structure (SMILES) | AC50 | activity, negative = inhibition |
| --- | --- | --- |
| c1ccc(CNc2ccnc(-c3cccnc3)n2)cc1 | 2510 nM (active) | – |
| COC(=O)[C@H](C)[C@H]1C[C@]1(C)[C@H](NC(=O)OCc1ccccc1)c1ccccc1 | 251 nM (active) | – |
| CON(C)C(=O)c1nnc2c3ccccc3n(S(=O)(=O)c3ccc(C)cc3)c2n1 | – | 16% [at 11.4 µM] and 19.4% [at 11.4 µM] |
| COC(=O)c1cc(OC)c(OC)cc1NC(=S)N1CCCCC1 | 6310 nM (active) | – |
| [O-][N+]1(CC[N+]2([O-])CCCCC2)CCCCC1 | – | 25.1% [at 11.4 µM] |
| NCCCCCC(=O)O | inactive | – |
| COc1ccc2cc3[n+](cc2c1OC)CCc1cc2c(cc1-3)OCO2 | inactive | – |
| COc1cccc(Cn2c(=O)c(-c3cccs3)nc3cnc(N4CCN(C)CC4)nc32)c1 | inactive | – |
| Cc1ccc(S(=O)(=O)NC(=O)CSc2nc3ccccc3s2)cc1 | inactive | – |
| O=S1(=O)OC(c2ccc(O)cc2)(c2ccc(O)cc2)c2ccccc21 | – | 28.4% [at 11.4 µM] |
| COC(=O)[C@@]1(Cc2ccccc2)[C@H]2c3cc(C(=O)N4CCCC4)n(Cc4cc(F)cc5c4OCOC5)c3C[C@H]2CN1C(=O)c1ccccc1 | 251 nM (active) | – |
| Cn1cccc1C(=O)N1CCC2(CCCN(Cc3ccc(C#N)cc3)C2)CC1 | inactive | – |
| CCOCC(=O)Nc1cc(C(=O)Nc2ccccc2)ccc1Cl | 10000 nM (active) | – |
| NC[C@](O)(CS(=O)(=O)O)c1ccc(Cl)cc1 | inactive | – |
| COc1ccc(CC(=O)N2CCN(c3ccc(C4=NNC(=O)CC4C)cc3)CC2)cc1 (stereo not drawn) | inactive | – |
| COc1ncc2ncc(=O)n(Cc3ccc(F)cc3)c2n1 | 7940 nM (active) | – |
| O=C(Nc1ncc(Cc2ccccc2)s1)C1COc2ccccc2O1 (stereo not drawn) | inactive | – |
| COc1ccc(NC(=O)N2CC3(CCN(C(=O)c4cnccn4)CC3)C2)cc1 | inactive | – |
| O=C(O)c1ccc2c3c1cccc3c(=O)n1c3ccccc3nc21 | 3980 nM (active) | – |
| CCCC[P+](CCCC)(CCCC)Cc1ccc(NC(=O)[C@@H](Cc2ccc3ccccc3c2)NC(=NC2CCCCC2)NC2CCCCC2)cc1 | inactive | – |

| Structure (SMILES) | AC50 | activity, negative = inhibition |
| --- | --- | --- |
| Fc1ccc(C2CC(c3ccco3)=NN2c2ccccc2)cc1 (stereo not drawn) | 2240 nM (active) | – |
| CN(C)CCn1c(C(=O)O)cc2ccccc21 | inactive | – |
| O=c1cnc2cnc(N3CCOCC3)nc2n1C[C@H]1CCCO1 | inactive | – |
| COC(=O)[C@@]1(Cc2ccc(OC)cc2)[C@H]2c3cc(C(=O)N4CCCC4)n(Cc4cc(F)cc5c4OCOC5)c3C[C@H]2CN1C(=O)c1ccccc1 | 7940 nM (active) | – |
| COc1ccc2c(Cl)c(C(=O)NCCCn3ccnc3)sc2c1Cl | 794 nM (active) | – |
| O=C(CN1C(=O)c2ccccc2C1=O)NC1(C(=O)O)CCCC1 | – | 20.8% [at 11.4 µM] |
| Cc1noc(C)c1C(=O)N1CCC[C@@]2(CCN(Cc3ccccc3)C2)C1 | inactive | – |
| Oc1ccc(Cc2cc(Cl)cc(Cl)c2O)cc1Cl | 1260 nM (active) | – |
| O=C(O)CONC(=O)c1cc(OCC(F)(F)F)ccc1OCC(F)(F)F | inactive | – |
| COc1ccc(C(N)=O)cc1NC(=O)c1cccc(F)c1 | inactive | – |
| Nc1nonc1-c1nc2ccccc2n1Cc1ccc(F)cc1Cl | 79.4 nM (active) | – |
| CC(c1ccccc1C(O)c1ccccc1)N(C)C (stereo not drawn) | inactive | – |
| COc1cccc(OC)c1OCCCCN1CCCC1 | inactive | – |
| COc1ccc(O[C@H]2C=C[C@@H](c3ccccc3)O[C@H]2COC(=O)CC/C(C)=N/O[C@@H]2O[C@H](COC(C)=O)[C@H](OC(C)=O)[C@H](OC(C)=O)[C@H]2OC(C)=O)cc1 | 1580 nM (active) | – |
| Cc1cccc(CNc2ncncc2-c2cccnc2)c1 | 10000 nM (active) | – |
| CCn1c2ccc(Cl)cc2c2nc3ccccc3nc21 | 14100 nM (active) | – |
| O=C(COc1ccc2ccccc2c1)Nc1ccc(Cc2ccncc2)cc1 | 178 nM (active) | – |
| Cc1nc(S(=O)(=O)c2cccc(Cl)c2)nc2c1CCC2 | 15800 nM (active) | – |
| N#Cc1cccc(NC(=O)N2CCC3(CC2)CCN(C(=O)c2cccc(F)c2)CC3)c1 | inactive | – |
| Cc1c(NC(=O)C2CCN(S(=O)(=O)c3ccc(Cl)cc3)CC2)c(=O)n(-c2ccccc2)n1C | inactive | – |

| Structure (SMILES) | AC50 | activity, negative = inhibition |
| --- | --- | --- |
| CCOC(=O)c1cnc(SCCc2ccccc2)nc1N | 7940 nM (active) | – |
| COC(=O)C/C=C\[C@@H](C)[C@@H](/C=N\OC[C@@H]1O[C@H](c2ccccc2)C=C[C@@H]1Oc1ccc(OC)cc1)NS(=O)(=O)c1ccc(C)cc1 | 398 nM (active) | – |
| CCOC(=O)N1CCN(C(=O)CNCc2cccs2)CC1 | inactive | – |
| C=C(C)C(=O)N1CC2(CC(c3cccc(NC(=O)c4ccccc4)c3)=NO2)C[C@@H]1C(N)=O (stereo partly drawn) | inactive | – |
| CCOCCCN1C(=O)CN(C2CCCCC2)C(=O)C1c1ccc(OCC)c(OC)c1 (stereo not drawn) | inactive | – |
| CC(=O)OC[C@@H]1O[C@H](C/C=N\OC[C@@H](O)COCc2ccco2)C=C[C@@H]1OC(C)=O | – | 14.8% [at 11.4 µM] |
| COc1ccc(O[C@H]2C=C[C@@H](c3ccccc3)O[C@H]2COC(=O)CC/C(C)=N\O[C@@H](C)c2cc(-c3c(C)cc(C)cc3C)no2)cc1 | 100 nM (active) | – |
| O=c1cnc2cnc(Oc3cccc(Cl)c3)nc2n1C1CC1 | 15800 nM (active) | – |
| C=CCCCCCCCCC(=O)Nc1c[nH]c(=O)[nH]c1=O | inactive | – |
| O=C(CSc1nc2ccccc2c(=O)n1Cc1ccccc1)NCc1ccco1 | 708 nM (active) | – |
| Nc1nc(N)c2nn(-c3ccc(C(=O)O)cc3)nc2n1 | – | 19.9% [at 11.4 µM] |
| CN(C)CCCO[C@H]1[C@H]([C@H](O)CO)O[C@H]2OC(C)(C)O[C@@H]21 | inactive | – |
| Cc1noc(C)c1-c1ccc2ncnc(NCc3ccccc3)c2c1 | 7940 nM (active) | – |
| Cc1ccccc1Cn1cnc2c(cnn2C(C)(C)C)c1=O | 2000 nM (active) | – |
| Cc1ccc(S(=O)(=O)/C=C\C#N)cc1 | 5010 nM (active) | – |
| Cc1nc2sccc2c(=O)n1-c1cccc(Cl)c1 | 794 nM (active) | – |
| CCOC(=O)/C(C(N)=NCCCO)=C(/O)c1ccccc1 | inactive | – |
| CC(C)(C)n1nnnc1C(c1cccnc1)N(Cc1ccccc1)Cc1ccco1 (stereo not drawn) | 11200 nM (active) | – |
